The source made the active and inactive calls. The calls were made as follows: active = hit-call score of the fitted dose curve at least 0.9, where 1 is the maximum; inactive = score below 0.9.
Assay: APR_HepG2_MitoMembPot_72hr: Apredica 72-hour HepG2 Assay for Mitochondrial Membrane Potential (AID 2282917)
Details: imaging, actives raise or lower the signal
Procedure: APR_HepG2_72hr is a cell-based, multiplexed-readout assay that uses HepG2, a human liver cell line, with measurements taken at 72 hours after chemical dosing in a 384-well plate.APR_HepG2_MitoMembPot_72hr is one of 10 assay component(s) measured or calculated from the APR_HepG2_72hr assay. It is designed to make measurements of dye binding, a form of membrane potential reporter, as detected with fluorescence intensity signals by HCS Fluorescent Imaging technology.Data from the assay component APR_HepG2_MitoMembPot_72hr was analyzed into 1 assay endpoint. This assay endpoint, APR_HepG2_MitoMembPot_72hr, was analyzed with bidirectional fitting relative to DMSO as the negative control and baseline of activity. Using a type of membrane potential reporter, gain or loss-of-signal activity can be used to understand changes in the signaling. Furthermore, this assay endpoint can be referred to as a primary readout, because this assay has produced multiple assay endpoints where this one serves a signaling function. To generalize the intended target to other relatable targets, this assay endpoint is annotated to the cell morphology intended target family, where the subfamily is organelle conformation.
Cells were treated with dimethyl sulfoxide (DMSO) as a solvent control at a final concentration of 0.5% v/v or with compounds in DMSO with a resulting final DMSO concentration of 0.5% v/v. Compound treatment was done at concentrations of 0.39, 0.78, 1.56, 3.12, 6.24, 12.5, 25, 50, 100, and 200 uM in duplicate on each plate. Cells were treated with compounds for 1, 24, or 72 hr. Carbonyl […] m-chloro-phenylhydrazone (CCCP) and taxol were used as positive controls for mitochondrial function and cytoskeletal stability, respectively; DMSO served as the negative control for this experiment. Cells were fixed by the direct addition of 50 uL formaldehyde in Hank's Balanced Salt Solution (HBSS) to a final concentration of 3.7%. After incubation in the fixation medium for 30 min at room temperature (293-298 K), cells were rinsed twice with HBSS and treated with cell permeabilization buffer (16 uL of 0.5% Triton X-100) for 10 min at room temperature (293-298 K) before labeling. For mitochondrial membrane potential and mitochondrial measurements, pre-fixed cells were incubated with 50 uL of MitoTracker Red CMXRos (Invitrogen) at a concentration of 250 nM for 30 min before fixation. In the remaining cases, post-fixed cells were labeled by incubation with a multiplexed mixture of primary antibodies in HBSS for 60 min at room temperature (293-298 K) to detect immunoreactivity of c-Jun (1:500), phospho-histone H3 (1:100), phospho-histone H2A.x (1:200), p53 (1:400), alpha-tubulin (1:200) and Hoechst 33342 (2 ug/mL). Cells were labeled for multiplexed imaging on two separate plates: a) Hoechst 33342, MitoTracker Red, phospho-histone H3, and alpha-tubulin, and b) Hoechst 33342, phospho-histone H2A.x, and c-Jun. A final rinse with HBSS (50 uL) was performed before analysis. The primary and secondary antibodies for the proteins were phospho-histone H3 (rabbit anti-phospho-histone H3 and FITC-donkey anti-rabbit IgG), phospho-histone H2A.x (mouse anti-phospho-histone H2A.x and FITC-donkey anti-mouse IgG), c-Jun (rabbit anti-phospho-c-Jun and Cy3-donkey anti-rabbit IgG), p53 (sheep anti-p53 and Cy5-donkey anti-sheep IgG), alpha-tubulin (mouse anti-alpha-tubulin and Cy5-donkey anti-mouse IgG). These antibodies are available as the CellCiphr HepG2 assay kit (Millipore).Digital images of each well were captured using a Cellomics ArrayScan VTI (Thermo Scientific Cellomics) (0.8 NA objective, 0.63x optical coupler, and XF-93 filter set) at 20x magnification. The images were acquired using the autofocus feature of the ArrayScan instrument, which entails the following steps. First, the camera focuses on channel 1 (Hoechst 33342), where nuclei are identified. Second, a Z offset of 1 um is used for capturing mitochondria (MitoTracker Red). […]

Row | Structure (SMILES) | outcome | AC50
1 | CCOC(=O)c1ccccc1C(=O)OCC | inactive | –
2 | CC(Cc1ccc(OCC(=O)O)cc1)NCC(O)c1csc(C(F)(F)F)n1 (stereo not given) | inactive | –
3 | [N-]=[N+]=[N-] | inactive | –
4 | CC(C)(C)c1ccc(O)cc1 | inactive | –
5 | CCCCCCCc1ccc(O)cc1 | inactive | –
6 | Cc1ccc(N)cc1N | inactive | –
7 | CCCCN(CCCC)N=O | inactive | –
8 | O=C(O)C(Cl)Cl | inactive | –
9 | O=[N+]([O-])c1ccc(Cl)c(Cl)c1 | inactive | –
10 | Cc1ccc(O)cc1C | inactive | –
11 | c1nc[nH]n1 | inactive | –
12 | CSC(C)(C)C=NO | inactive | –
13 | CCNc1nc(Cl)nc(NC(C)(C)C)n1 | inactive | –
14 | O=[N+]([O-])c1ccccc1 | inactive | –
15 | CCOc1ccc(C(C)(C)COCc2cccc(Oc3ccccc3)c2)cc1 | inactive | –
16 | CCCCc1ccccc1 | inactive | –
17 | CC(C)(C)OOC(C)(C)C | inactive | –
18 | ClC1=C(Cl)C2(Cl)C3C(Cl)C(Cl)CC3C1(Cl)C2(Cl)Cl (stereo not given) | – | 27.1 µM (active)
19 | CCN(CC)c1ccccc1 | inactive | –
20 | O=P(Oc1ccccc1)(Oc1ccccc1)Oc1ccccc1 | inactive | –

Row | Structure (SMILES) | outcome | AC50
21 | Cc1cccc(N)c1 | inactive | –
22 | CC(Cl)(Cl)C(=O)O | inactive | –
23 | ClC(Cl)c1ccccc1 | inactive | –
24 | Nc1ccc2ccccc2c1 | inactive | –
25 | ClC(Cl)(Cl)c1ccccc1 | inactive | –
26 | CCOP(=S)(OCC)SCSCC | inactive | –
27 | CN(C)C(=O)Cl | inactive | –
28 | CCC(C)(C)c1ccc(O)cc1 | – | 56.4 µM (active)
29 | O=P1(N(CCCl)CCCl)NCCCO1 (stereo not given) | inactive | –
30 | Nc1cc2c3c(c1)C(c1ccccc1)=N[C@@H](NC(=O)c1cccnc1)C(=O)N3CC2 | inactive | –
31 | CCC1(c2ccccc2)C(=O)N=C(O)NC1=O (stereo not given) | inactive | –
32 | OCC1CO1 (stereo not given) | inactive | –
33 | CCOP(=S)(Oc1ccc([N+](=O)[O-])cc1)c1ccccc1 (stereo not given) | inactive | –
34 | Nc1ccc(Cl)cc1 | inactive | –
35 | c1ccc2c(c1)Nc1ccccc1S2 | – | 123 µM (active)
36 | CCOS(=O)(=O)OCC | inactive | –
37 | CCCCN(CCCC)SN(C)C(=O)Oc1cccc2c1OC(C)(C)C2 | inactive | –
38 | Cc1ccc([N+](=O)[O-])cc1C | inactive | –
39 | COCCOCCO | inactive | –
40 | CCCN(CCC)c1c([N+](=O)[O-])cc(C(C)C)cc1[N+](=O)[O-] | – | 46.9 µM (active)
